Compound activity: PubChem BioAssay, National Center for Advancing Translational Sciences (NCATS)
FMDV antiviral: antivirals against foot and mouth disease virus; AID 1159524; Potency, µM (highest dose often 57.9 µM), without a hit: top-dose activity change, negative = inhibition, hits mostly inhibitors; FMDV antiviral cell-based qHTS; 410,000 tested, 1.2% active; calls by dose curve; tested in HEK293T cells; further: read-out not given here; potency means the concentration at half of the fitted maximal effect; nearly all actives have a fitted effect of over 45% in size
AmpC inh detg: AmpC beta-lactamase inhibition with detergent present; P00811; AmpC hydrolysis of nitrocefin, absorbance 480 nm, 0.01% Triton; Potency, µM (series often up to 114 µM), for the others: at the top dose activity change, negative = inhibition, actives largely listed as inhibitors; 370,000 tested, 0.041% active;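 further: potency means the concentration at half of the fitted maximal effect; 0% = no-compound wells and -100% = no-enzyme wells; nearly all actives have a fitted effect of over 25% in size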
Target sequence (P00811 whole entry, looked up): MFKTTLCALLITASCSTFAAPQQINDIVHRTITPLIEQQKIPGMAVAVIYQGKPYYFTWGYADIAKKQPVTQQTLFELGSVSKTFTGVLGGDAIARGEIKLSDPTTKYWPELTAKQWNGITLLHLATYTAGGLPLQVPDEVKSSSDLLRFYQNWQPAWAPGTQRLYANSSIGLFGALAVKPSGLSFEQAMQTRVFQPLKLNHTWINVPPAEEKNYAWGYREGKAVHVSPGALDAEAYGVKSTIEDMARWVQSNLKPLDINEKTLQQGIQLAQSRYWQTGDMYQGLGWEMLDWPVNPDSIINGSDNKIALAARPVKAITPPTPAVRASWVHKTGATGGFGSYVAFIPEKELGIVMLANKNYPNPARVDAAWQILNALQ
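AmpC (5.3 nM in the dispensed reagent) in 20 mM phosphate pH 7.0 with 0.01% (detergent screen) or 0.0001% Triton X-100 was preincubated with compounds for 15 min at room temperature. Nitrocefin was then added from an 800 uM solution, and hydrolysis was followed at 480 nm.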
AmpC inh no detg: inhibitors of E. coli AmpC beta-lactamase without detergent; AmpC nitrocefin hydrolysis, absorbance 480 nm, 0.0001% Triton; Potency, µM (series often up to 57.1 µM), for the others: top-dose activity change, negative = inhibition, actives largely listed as inhibitors; 330,000 tested, 0.52% active; AID 485341;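 further: potency means the concentration at half of the fitted maximal effect; plate controls were no compound for no effect and no enzyme for full effect; nearly all actives have a fitted effect of over 20% in size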
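AmpC (5.3 nM in the dispensed reagent) in 20 mM phosphate pH 7.0 with 0.01% (detergent screen) or 0.0001% Triton X-100 was preincubated with compounds for 15 min at room temperature. Nitrocefin was then added from an 800 uM solution, and hydrolysis was followed at 480 nm.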
HCV inh: HCV inhibition | Potency, µM (doses to about 41.8 µM), for the others: at the highest dose activity change, negative = inhibition, hits mostly inhibitors | Huh7.5.1 HCVcc-Cre infection, luciferase reporter, 44 h | 340,000 tested, 3.4% active; further: potency means the concentration at half of the fitted maximal effect
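1,000 cells/well; 4 h culture; + compound; + HCVcc-Cre (~0.5 moi); 44 h; luciferase substrate, RT 15 min; read 15 sec.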
HCMV inh: inhibitors of human cytomegalovirus; HFF cells, HCMV-luciferase reporter, 72 h; hits give low values; activity change, negative = inhibition, % at 57.5 µM; 410,000 tested, 4.5% active; in the data active means activity change below about -60%; inconclusive means no clear call, values can overlap the other calls; inactive means above about -39%
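Compounds were evaluated in HFFs infected with an HCMV luciferase reporter virus (MOI 1 PFU/cell). Luciferase in lysates collected 72 h post infection served as the replication measure.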
An asterisk follows results filed as active; ? = inconclusive; nt = no result given; ! = repeats disagree; [ ] = dose if it differs, or a comment. A selection: hits, their analogues and other compounds. The true share with any hit is near 7.3%. Unless noted, the call rests on the fitted dose curve; in most records, active means well fitted curve in the direction sought with a large enough effect; inconclusive means small, poorly fitted or top-dose-only effect, or another doubt; inactive means no such curve, though single readings can be large; an effect the other way counts as inactive or inconclusive. Unless noted, on the % scale 0 is the no-effect control and ±100 the full control effect.

SMILES	FMDV antiviral	AmpC inh detg	AmpC inh no detg	HCV inh	HCMV inh
CCC(C#N)(CC)P(=S)(c1ccccc1)c1ccccc1	-11.2%	-11.4%	-25.4%	1.0%	-73.3*
CCOc1cc(OCC)cc(C(=O)Nc2cccc(-c3nc4ccccc4[nH]3)c2)c1	?	-5.5%	nt	nt	-98.3*
CCOC(=O)c1cnc(N)nc1-c1ccccc1	-24.7%	nt	nt	18.1%	-9.9
CCOC(=O)c1c(C)oc2c1C(=O)c1ccccc1C2=O	-20.7%	-11.3%	-22.6%	5.62µM*	-15.2
N#CC(c1ccccn1)c1ncc(C(F)(F)F)cc1Cl (stereo unspecified)	-8.9%	0.7%	-7.4%	?	-0.4
CCSC(=O)N=Nc1ccc(O)cc1	-11.0%	nt	nt	-9.6%	-15.3
CC(C)c1ccc(NC(=O)N[C@H]2CC[C@@]34CCCN3C(=O)CCC[C@H]4[C@H]2C)cc1	nt	nt	nt	nt	-13.4
Cc1nc2sc(C(c3cccs3)N3CCN(C(=O)c4ccco4)CC3)c(O)n2n1 (stereo unspecified)	2.3%	-1.9%	72.6%	17.2%	76.0
COc1ccc(C(C)=O)cc1COC(=O)c1ccc2c(c1)OCO2	-8.7%	-11.0%	-24.5%	-66.1%	22.4
CC(C)(C)c1ccc(C(=O)CCCSC2=C(C#N)C(c3ccco3)C3=C(CCCC3=O)N2)cc1 (stereo unspecified)	-3.3%	-4.3%	-18.0%	6.31µM*	?
COc1ccccc1NC(=O)N(Cc1ccco1)Cc1cc2cc(C)cc(C)c2[nH]c1=O	?	-10.5%	-10.5%	3.16µM*	-11.7
Cc1oc(-c2ccc(Cl)cc2)nc1CN1CCC(C(=O)N2CCc3ccccc3C2)CC1	22.4µM*	3.3%	76.8%	-17.7%	nt
COc1ccc(OC)c2c1sc(=NC(=O)C1CC1)n2C	-24.7%	0.4%	-0.8%	14.1µM*	-5.1
CC(=O)c1cccc(NC(=O)c2ccc([N+](=O)[O-])o2)c1	1.7%	nt	nt	?	-86.5*
CCCC[C@@H](CN[C@H](C)CNC)NCC1CCC(C(C)(C)C)CC1 (stereo partly specified)	-15.0%	?	68.4%	?	-86.7*
Cc1cccc(Cn2c(=O)c3c(nc4n3CCCN4Cc3ccccc3)n(C)c2=O)c1	?	1.0%	1.0%	11.2µM*	-29.0
Nc1nc(N)c2cc(Sc3cccc(C(F)(F)F)c3)ccc2n1	?	nt	nt	nt	-69.9*
COc1ccc(C(=O)N=c2sc3c(C)ccc(OC)c3n2C)cc1OC	43.5%	7.0%	-1.8%	15.8µM*	82.6
COc1ccc(OCC(=O)Nc2ccc(N3CCN(C(=O)c4ccccc4)CC3)c(Cl)c2)cc1	11.2µM*	4.6%	-7.7%	?	?
CC1C/C(=N/N2C(=O)CSC2=S)CC(C)(C)C1 (stereo unspecified)	-17.8%	-0.5%	-35.9%	1.8%	-70.2*
CCN1CC2=C(OC(N)=C(C#N)C2c2cccs2)/C(=C\c2cccs2)C1 (stereo unspecified)	nt	?	-25.8%	14.1µM*	-29.9
COc1ccc(C(CNC(=O)COc2ccc(F)cc2Br)N2CCCC2)cc1 (stereo unspecified)	-23.8%	4.8%	149.4%	?	-60.5*
CCOc1ccc(-c2n[nH]c(C)c2Oc2ccc(OC)cc2)c(O)c1	3.5%	-6.5%	-19.5%	11.2µM*	-17.7
CCn1c(/C=C/c2cc(Br)ccc2O)nc2ccccc2c1=O	?	1.8%	-41.4%	?	-93.3*
Cc1cc(C(=O)COC(=O)C2=COCCO2)c(C)n1-c1ccc2c(c1)OCO2	6.7%	3.0%	30.5%	-16.6%	13.3
SMILES	FMDV antiviral	AmpC inh detg	AmpC inh no detg	HCV inh	HCMV inh
COCCC1CCCCN1Cc1nc(N2CCCC2)c2cc(OC)c(OC)cc2n1 (stereo unspecified)	-1.9%	nt	nt	nt	nt
CC=CC1OCC(CC)C(CCC)O1 (stereo unspecified)	-13.9%	nt	nt	20.6%	27.3
CC1CCc2onc(C(=O)Nc3ccc(Cl)cc3)c2C1 (stereo unspecified)	30.9%	24.5%	nt	nt	-5.2
Nc1nc(N)c2cc(Sc3ccc(Cl)cc3)ccc2n1	-18.4%	nt	nt	nt	-76.9*
COc1ccc(O)c(C(=O)c2cnn(C(=O)c3cc(C)oc3C)c2)c1	5.0%	-11.8%	-31.0%	14.3%	-19.9
CCc1nc2ccccc2c(C(=O)NCc2ccccc2)c1C	-6.9%	-9.0%	16.8%	-15.2%	-67.5*
COc1cc(Cl)ccc1OC1(C)CCN(Cc2cccn2-c2nccs2)C1 (stereo unspecified)	-25.3%	nt	nt	nt	-9.7
CC(C)n1ncc2c(C(=O)NCCc3ccc(F)cc3)cc(C3CC3)nc21	?	-0.5%	-3.2%	?	-35.5
COc1cccc(-n2c(-c3ccco3)nc3c(cnn3-c3ccc(C)cc3)c2=O)c1	?	-4.1%	nt	nt	-76.0*
CCn1c(=O)c2c(nc3n2CCCN3CCc2ccc(OC)c(OC)c2)n(C)c1=O	?	-7.4%	43.9%	-18.5%	29.5
O=C(Nc1cccc(-c2cccc(Cl)c2)c1)C1CCN(CC2CCOC2)CC1 (stereo unspecified)	27.7%	-13.6%	89.9%	10µM*	?
O=C(CNC(=O)c1cccc(Br)c1)N/N=C/c1ccc2c(c1)OCO2	38.1%	-2.5%	-54.5%	4.5%	-74.2*
Cc1ccccc1-n1cc[nH]c1=S	-7.7%	-0.7%	-15.7%	-9.0%	9.4
COc1ccc(/C=N/Nc2cc(C)nc3ccc(OC)cc23)c(OC)c1	?	0.7%	-21.1%	10µM*	-105.1*
Cc1ccc(C(=O)NCCSC2CCCCC2)cc1S(=O)(=O)Nc1ccccc1	nt	?	-11.0%	?	-75.2*
COc1ccc(CN2CCOc3ccc(CN4CCCCC4CO)cc3C2)c(OC)c1 (stereo unspecified)	-1.7%	nt	nt	nt	nt
COc1ccccc1-c1nc(C#N)c(N2CCN(Cc3ccccc3)CC2)o1	?	1.2%	82.1%	11.2µM*	-32.6
Cc1[nH]nc(-c2ccc(OCc3cnn(-c4ccccc4)c3)c(C)c2O)c1Oc1ccccc1	?	-12.3%	-30.2%	-28.9%	31.5
CCOc1ccccc1NC(=O)/C=C/c1ccc(S(=O)(=O)N2CCOCC2)cc1	-8.1%	-11.3%	49.1%	10µM*	-4.9
CCOC(=O)N1CCN(C(=O)CN2C(=O)NC(C)(c3ccc4ccccc4c3)C2=O)CC1 (stereo unspecified)	?	?	130.5%	5.3%	-10.8
CC(Oc1ccc(Cl)cc1Cl)c1ccnc2nc(N3CCOCC3)nn12 (stereo unspecified)	?	0.4%	168.2%	-22.7%	-77.4*
O=c1c2cnn(-c3ccccc3)c2nc(-c2cccs2)n1-c1cccc(Cl)c1	?	-14.6%	-22.7%	?	-75.7*
Nc1ccc(Sc2cc(Cl)nc(N)n2)cc1	nt	2.9%	-32.2%	8.7%	nt
COc1ccc(C(=O)NCC(=O)OCC(=O)NCCC2=CCCCC2)cc1	-18.5%	-1.4%	0.0%	21.9%	?
